Among all 100,000 compounds or so, about 770 (0.77%) were called active. The full list was thinned out, with actives kept by preference. A number with no mark means an inactive call. No stated cut-off is given here; in the data, active means inhibition above about 50%; inactive means the rest.

Usually inhibition stands for the change of the read-out against control, counted positive when it falls.

The target in this assay is Gag-Pol polyprotein (Human immunodeficiency virus type 1 group M subtype B (isolate HXB2)) (UniProt P04585). The assay is described as follows: RNase H inhibition, HIV 1 Gag Pol polyprotein, FRET biochemical assay, screening (AID 372). The note with it: HIV-1 RT RNase H, FRET RNA/DNA substrate fluorescence; at 10 µM; hits give high values.
In the case of `Cc1cccc(OC(=O)c2cccc([N+](=O)[O-])c2)c1`, the inhibition is 6%.
For `COc1ccccc1NC(=O)CN(c1ccc(Cl)cc1Cl)S(=O)(=O)c1ccccc1` the value was 13%; for `Cc1ccc(Cl)cc1NC(=O)/C(C#N)=C\c1ccc(I)o1`, 9%.
For `Cc1c(CCNC(=O)c2ccccc2F)c2ccccc2n1Cc1ccccc1` the value was 28%; for `CCCCCOc1ccc(/C=N\Nc2nc(-c3ccccc3)cc(-c3ccccc3)n2)cc1`, 8%; for `Cc1sc2nc(SCC(=O)c3ccc(O)c(O)c3)[nH]c(=O)c2c1C`, 75% (active).
The figure for `COc1ccc(/C=N/OCC(=O)N2CCN(C(c3ccccc3)c3ccccc3)CC2)cc1OC` is 45%; for `C=CCc1cccc(/C=N/c2nc3ccccc3n2CCC)c1O` it is 17%.
As to `COc1cc2ccccc2cc1C(=O)Nc1ccc2c(c1)C(=O)c1ccccc1C2=O`, the inhibition was 38%.
`O=C1C=CC(=NS(=O)(=O)c2ccccc2)C=C1`: the inhibition is 56% (active).
On to `CCOc1cc(C(=O)NCc2ccccc2OC)cc(OCC)c1OCC`, for which the inhibition is 2%.
For `Cc1ccc(-c2ccccc2)n1-c1ccc(O)c(C(=O)O)c1` the value was 6%; for `COc1ccc(/C=C2\SC(=S)NC2=O)cc1C`, 65% (active).
The figure for `CCOc1ccccc1C=Nn1c(-c2ccc(Cl)cc2Cl)n[nH]c1=S` is 15%; for `COc1ccc(C(=O)/C=C/c2ccc(NC(=O)c3ccc(I)cc3)cc2)cc1` it is 60% (active).
The figure for `CCOC(=O)C1CCN(C(=O)COc2ccc(C)cc2C)CC1` is 4%; for `O=S(=O)(Nc1nccs1)c1ccc(NC(=S)Nc2ccccc2)cc1` it is 8%.
As to `CN1C(=O)/C(=C/c2ccc(O)c(O)c2)SC1=S`, the inhibition is 83% (active).
For the compound `O=C(Nc1ccc(-c2nc3ccc(NC(=O)c4ccccc4[N+](=O)[O-])cc3[nH]2)cc1)c1ccccc1[N+](=O)[O-]`, the inhibition was 13%.
The figure for `CCOc1cc(C=C2C(=O)NC(=O)NC2=O)ccc1OCc1cccc2ccccc12` is 43%; for `CCOc1ccc(-n2sc3c(c2=S)-c2ccc(OC)cc2NC3(C)C)cc1` it is 2%; for `CN1C(=O)S/C(=C/c2cccn2-c2ccc(Cl)cc2)C1=O` it is 44%.
For `CCOc1ccc(/C=N/NC(=O)c2cc(-c3ccc4ccccc4c3)n[nH]2)cc1` the value was 14%; for `CC(=O)COc1ccc2c(c1)oc(=O)c1ccccc12`, 7%; for `Cc1ccc2oc(-c3ccc(NC(=O)c4cccnc4)cc3O)nc2c1`, 21%.
The figure for `Cc1ccc2nc(-c3ccc(NC(=O)Cc4ccccc4)cc3)sc2c1` is 52% (active); for `CCOc1ccc(N(CC(=O)Nc2cccc(C)c2)S(C)(=O)=O)cc1` it is 17%.
With `Cc1ccc(S(=O)(=O)Nc2cc(C)c(O)c(S(=O)(=O)c3ccc(C)cc3)c2)cc1`, the inhibition was 18%.
The figure for `COc1ccc(C(=O)NC(=S)Nc2ccc(Br)cn2)cc1OC` is 21%; for `O=C1C(Cl)=C(Cl)C(=O)N1c1cc(Cl)ccc1Cl` it is 4%.
The figure for `COc1cccc(C(=O)N2c3ccc(C)cc3-c3c(ssc3=S)C2(C)C)c1` is 13%; for `O=C(COc1ccccc1Br)Nc1ccc(Cl)c(Cl)c1` it is 20%; for `O=C1NC(=S)S/C1=C\c1cc([N+](=O)[O-])ccc1OCCOc1ccccc1Cl` it is 55% (active).
For `COc1cc(C2C(C(=O)/C=C/c3ccccc3)=C(O)C(=O)N2c2ccccn2)ccc1O` (configuration not stated) the value was 6%; for `COc1ccc(C(=O)OCC(=O)c2ccc([N+](=O)[O-])cc2)cc1OC`, 7%; for `Nc1nnc(SCC(=O)Nc2ccccc2Oc2ccccc2)s1`, 4%.
Regarding `COc1cc(/C=N\NC(=O)C2COc3cc4ccccc4cc3O2)ccc1OCc1ccccc1` (configuration not stated), the inhibition is 14%.
The figure for `COc1ccc(C(=O)NC(=S)Nc2ccc3oc(-c4cccc(F)c4)nc3c2)cc1Br` is 56% (active); for `O=C1NC(=Nc2cccc(Cl)c2Cl)S/C1=C\c1ccc(O)cc1` it is 12%; for `Cc1ccc(CNC(=O)C(=O)NCC2CCCO2)cc1` (configuration not stated) it is 9%.
For `O=[N+]([O-])c1cc([N+](=O)[O-])c(N2CCN(c3ccccc3Cl)CC2)cc1Nc1ccc(Br)cc1` the value was 5%.
For `CCOc1c(Br)cc(/C=C2N=C(/C=C/c3ccccc3)OC/2=O)cc1OC` the value was 9%.
Regarding `COc1ccc(/C=N/c2sc(C)c(C)c2C#N)cc1`, the inhibition was 12%.
Turning to `Cc1sc2nc(SCC(N)=O)[nH]c(=O)c2c1C`, the inhibition was 0%.
In the case of `O=C(N=Nc1c(O)n(CN2CCCCCC2)c2ccc(Br)cc12)c1cccnc1`, the inhibition was 5%.
Regarding `CCc1nnc(NC(=O)CCCOc2ccc(Cl)cc2Cl)s1`, the inhibition was 1%.
For `CCCC(=O)Nc1ccc(NC(=O)c2ccc(-c3ccc([N+](=O)[O-])cc3OC)o2)cc1` the value was 56% (active); for `Oc1ccc(-c2cc(-c3ccc(O)cc3)nc(-c3ccccc3)n2)cc1`, 31%.
With `CCOc1cc(/C=C(/C#N)C(=O)Nc2ccc(O)cc2)ccc1OC`, the inhibition is 8%.
For the compound `Cc1ccc(C)n1-c1ccc(C(=O)O)cc1O`, the inhibition was 8%.
With `CC(C)(C)C(=O)CC(=O)c1ccccc1`, the inhibition is 10%.
The figure for `O=C1C(=O)N(CN2CCOCC2)c2ccc(Br)cc21` is 18%; for `COc1ccc(N=CC2=C(O)CC(c3ccccc3)CC2=O)cc1OC` (configuration not stated) it is 0%; for `CCc1ccc2oc(-c3ccc(NC(=S)NC(=O)c4ccc(OC)c([N+](=O)[O-])c4)cc3)nc2c1` it is 19%.
For the compound `Oc1ccccc1C(=S)N1CCOCC1`, the inhibition was 24%.
For `COc1cccc(C(=O)NCc2ccccc2OC)c1` the value was 2%; for `CC(=O)c1cccc(NC(=O)CC2S/C(=N\N=C(/C)C(C)(C)C)NC2=O)c1` (configuration not stated), 7%; for `Cc1ccc(C(=O)/C=C/c2ccc(OCc3ccccc3)cc2)cc1`, 4%.
The figure for `O=C(O)c1cccc(C(=O)O)c1N(c1ccccc1)c1ccccc1` is 40%; for `COc1ccc(-c2nc3cc(NC(=O)c4ccc(C)c([N+](=O)[O-])c4)ccc3o2)cc1OC` it is 3%; for `CC(=O)Oc1cc(C)cc2oc(=O)c(Cc3ccccc3)c(C)c12` it is 23%.
For `Cc1ccc(F)cc1Nc1nnc(-c2cc3c(ccc4ccccc43)oc2=O)s1` the value was 5%; for `O=C(CSCc1ccccc1Cl)Nc1cccc(Br)c1`, 17%.
For `CSc1nc(C)c(C(C)=O)cc1C#N`, the inhibition is 13%.
The figure for `Cc1cc(/C=N/O)c(C)n1-c1ccc(N(C)C)cc1` is 11%.
For `COC(=O)C(=Cc1cc(Br)c(OCc2ccc([N+](=O)[O-])cc2)c(OC)c1)C(=O)OC` the value was 12%.
Take `COc1cc(C(=O)NN2C(=O)/C(=C/c3ccccc3)SC2=S)ccc1O`: the inhibition was 4%.
The figure for `COc1cccc(NC(=O)c2ccc(CN(c3ccc(C)c(C)c3)S(C)(=O)=O)cc2)c1` is 3%.
For `Cc1ccccc1OCCOc1ccccc1/C=c1\sc2nc3ccccc3n2c1=O` the value was 9%.
The figure for `Cc1ccccc1N1C(=O)c2ccc(-c3nc4ccccc4c(=O)o3)cc2C1=O` is 2%; for `O=C(NN1C(=O)/C(=C/c2ccc(O)c(O)c2)SC1=S)c1ccc(Br)cc1` it is 58% (active); for `Cc1ccccc1COc1ccc(C=C2C(=O)NC(=S)NC2=O)cc1` it is 60% (active).
As to `COc1ccc(C(=O)Nc2ccc(S(=O)(=O)Nc3ncccn3)cc2)cc1OC`, the inhibition was 0%.
For `CCC(C)c1ccc(NC(=O)Cc2ccccc2OC)cc1` (configuration not stated) the value was 52% (active); for `CCN(CC)C(=O)c1sc(NC(=O)C(C)(C)C)c(C(=O)OC)c1C`, 43%.
For `COc1cc(Br)c(CNc2cccc(C)c2)cc1OC` the value was 22%; for `CCOc1ccc(/C=C2\SC(=NCc3ccccc3)N(Cc3ccccc3)C2=O)cc1`, 0%; for `O=C(c1ccc(Cl)c(Cl)c1)c1ccc(N2CCCCC2)c([N+](=O)[O-])c1`, 19%.
The figure for `COc1cc(-c2csc(/C(C#N)=C/Nc3cccc(F)c3)n2)ccc1O` is 57% (active); for `COc1ccc2c(c1)c(/C=C/c1nc3ccccc3c(=O)n1-c1ccccc1[N+](=O)[O-])c(C)n2C` it is 1%; for `COc1ccc(C(=O)NC(NC(=S)Nc2sc3c(c2C(N)=O)CCCC3)C(Cl)(Cl)Cl)cc1` (configuration not stated) it is 11%.
Regarding `CCCN1C(=O)/C(=C\c2cccc(Cl)c2)SC1=S`, the inhibition was 19%.
The figure for `Cc1cc(OC(=O)C2CC2)c2c(C)c(Cc3ccccc3)c(=O)oc2c1` is 55% (active); for `O=C(/C=C/c1ccccc1Cl)c1c(-c2ccccc2)c2cc(Cl)ccc2[nH]c1=O` it is 35%.
The figure for `O=C(N/N=C\c1ccc[nH]1)c1cccc2c3c([nH]c12)CCCC3` is 24%; for `CCc1ccc(OCC(=O)Nc2ccc3c(c2)C(=O)c2ccccc2C3=O)cc1` it is 27%; for `O=C(NC(=S)Nc1ccc(O)c(-c2nc3ccccc3s2)c1)c1ccc(Cl)cc1` it is 54% (active).
For `Cc1cc(C)cc(N2C(=O)NC(=O)/C(=C\c3c(C)n(C)c4ccccc34)C2=O)c1` the value was 12%; for `CCC(=O)Nc1ccc(NC(=S)NC(=O)c2cccc(F)c2)cc1`, 11%.
`Cc1cc(OCC(=O)O)c2c(C)c(Cc3ccccc3)c(=O)oc2c1`: the inhibition is 4%.
The figure for `O=C(COc1ccc(Br)cc1Cl)NCc1cccnc1` is 0%.
With `Cc1cc(Cl)ccc1OC(C)C(=O)N1CCN(c2cccc(Cl)c2)CC1` (configuration not stated), the inhibition is 10%.
For `COC(=O)C1=C(C)N(Cc2ccccc2)C(=O)/C1=C\c1cccs1` the value was 4%; for `CCOC(=O)c1sc(NC(=O)COc2ccccc2C)c(C(=O)OCC)c1C`, 19%.
For `Cc1ccc(C(=O)NC(=S)Nc2ccc3oc(-c4ccc(Cl)cc4)nc3c2)cc1C` the value was 8%; for `COc1ccc(CNC(=O)CN(c2ccccc2OC)S(=O)(=O)c2ccccc2)cc1`, 9%.
For `O=C(NC(=S)Nc1ccc(O)c(-c2nc3ccccc3o2)c1)c1ccc(F)cc1` the value was 56% (active).
`Cc1ccc2nc3c(N)c(Cl)cc4c3c(c2c1)-c1ccccc1C4=O`: the inhibition is 56% (active).
In the case of `CCN1C(=O)c2cccc3c(NC(=O)c4cc([N+](=O)[O-])ccc4Cl)ccc1c23`, the inhibition was 5%.
Take `COc1ccc(CCN=C(Nc2ccccc2)SC2CC(=O)N(c3ccccc3)C2=O)cc1` (configuration not stated): the inhibition was 6%.
The figure for `CC(C)Nc1nc(-c2cccnc2)nc2ccccc12` is 8%; for `N#C/C(=C\c1cc(Br)ccc1OCc1cccc2ccccc12)C(N)=O` it is 30%.

(Values after PubChem BioAssay AID372 (MTDP, 2006).)
